Experimental data reported in PubChem BioAssay (EPA / NIEHS).
The source made the active and inactive calls. Rule for the calls: active = hit-call score of the fitted dose curve at least 0.9, where 1 is the maximum; inactive = score below 0.9.

Tests used:
Conditions in all cases: mRNA level, 48 h; actives raise or lower the signal
[1] = read-out: Apolipoprotein A-V (APOA5) gene, APOA5 (gene 116519); experiment: LTEA_HepaRG_APOA5: Life Technologies and Expression Analysis (LTEA) Assay for Apolipoprotein A-V (APOA5) gene using HepaRG (AID 2283474)
Summary of the method: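 Readout is APOA5 transcript level by qRT-PCR on Fluidigm dynamic arrays, normalized to three housekeeping genes. HepaRG cultures received chemicals for 48 h at up to 100 uM (half-log steps, 0.5% DMSO), with gain or loss scored relative to DMSO.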

[2] = read-out: Apoptosis regulator Bcl-2 (Homo sapiens) (UniProt P10415); experiment: LTEA_HepaRG_BCL2: Life Technologies and Expression Analysis (LTEA) Assay for Bcl-2 gene using HepaRG (AID 2283475)
Summary of the method: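 Each chemical was tested in duplicate on HepaRG cultures held in serum-free induction medium for 48 h, highest concentration 100 uM with half-log dilutions. Transcript levels came from multiplexed qRT-PCR, normalised to housekeeping genes; activity was scored in either direction relative to DMSO.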

[3] = read-out: Bcl-2 (BID) gene, BID (gene 637); experiment: LTEA_HepaRG_BID: Life Technologies and Expression Analysis (LTEA) Assay for Bcl-2 (BID) gene using HepaRG (AID 2283476)
Summary of the method: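 Assay used HepaRG hepatic cells treated 48 h in serum-free medium with half-log dilutions from 100 uM. Endpoint: BID mRNA, qRT-PCR, normalized to ACTB/GAPDH/POLR2A.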

Caspase-3 (Homo sapiens) = Caspase-3 (Homo sapiens) (UniProt P42574); experiment: LTEA_HepaRG_CASP3: Life Technologies and Expression Analysis (LTEA) Assay for cysteine-aspartic acid protease (CASP3) using HepaRG (AID 2283477)
Summary of the method: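 Read-out is CASP3 mRNA level by TaqMan qRT-PCR in human HepaRG cells after 48 h chemical exposure. Eight half-log concentrations topping at 100 uM were tested in 0.5% DMSO; gain or loss was fitted relative to DMSO.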

[4] = read-out: Cytochrome P450 (CYP24A1), CYP24A1 (gene 1591); experiment: LTEA_HepaRG_CYP24A1: Life Technologies and Expression Analysis (LTEA) Assay for Cytochrome P450 (CYP24A1) using HepaRG (AID 2283478)
Summary of the method: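 HepaRG, 48 h chemical exposure, 8-pt half-log CRC from 100 uM, 0.5% DMSO vehicle, duplicates. Endpoint: CYP24A1 mRNA by Fluidigm TaqMan qRT-PCR, normalized ACTB/GAPDH/POLR2A; gain/loss fit vs DMSO.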

[5] = read-out: Cytochrome P450 (CYP1A2), CYP1A2 (gene 1544); experiment: LTEA_HepaRG_CYP1A2: Life Technologies and Expression Analysis (LTEA) Assay for Cytochrome P450 (CYP1A2) using HepaRG (AID 2283479)
Summary of the method: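 CYP1A2 transcript induction or loss, quantified by Fluidigm qRT-PCR against three housekeeping genes, was fitted bidirectionally against 0.5% DMSO controls. Human HepaRG cells received eight half-log concentrations from 100 uM over 48 h.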

[6] = read-out: cysteine-aspartic acid protease (CASP8), CASP8 (gene 841); experiment: LTEA_HepaRG_CASP8: Life Technologies and Expression Analysis (LTEA) Assay for cysteine-aspartic acid protease (CASP8) using HepaRG (AID 2283480)
Summary of the method: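 qRT-PCR readout of CASP8 mRNA, normalized to three housekeeping genes, after 48 h chemical exposure of HepaRG cells; 8-point half-log series, top 100 uM, 0.5% DMSO vehicle. Bidirectional curve fitting against DMSO baseline.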

[7] = read-out: Cytochrome P450 (CYP2B6), CYP2B6 (gene 1555); experiment: LTEA_HepaRG_CYP2B6: Life Technologies and Expression Analysis (LTEA) Assay for Cytochrome P450 (CYP2B6) using HepaRG (AID 2283481)
Summary of the method: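 HepaRG cells plated 48 h, switched to serum-free induction medium, then dosed 48 h (8 points, half-log from 100 uM, 0.5% DMSO). RNA isolated; CYP2B6 expression measured by qRT-PCR; gain or loss fitted relative to DMSO.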

[8] = read-out: Cytochrome P450 2C19 (Homo sapiens) (UniProt P33261); experiment: LTEA_HepaRG_CYP2C19: Life Technologies and Expression Analysis (LTEA) Assay for CYP2C19 using HepaRG (AID 2283482)
Summary of the method: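 Transcript levels of CYP2C19 were quantified by qRT-PCR after HepaRG cells were treated for 48 hours with test chemicals up to 100 uM (eight half-log concentrations, 0.5% DMSO vehicle). Gain or loss of signal was fitted relative to DMSO.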

CYP2C8 (gene 1558) = experiment: LTEA_HepaRG_CYP2C8: Life Technologies and Expression Analysis (LTEA) Assay for CYP2C8 using HepaRG (AID 2283483)
Summary of the method: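 HepaRG (human liver line), 48 h chemical exposure, 8-pt half-log series from 100 uM, 0.5% DMSO vehicle. Readout: CYP2C8 transcript by qRT-PCR, housekeeping-normalized. Bidirectional fit vs DMSO baseline.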

CYP2C9 (gene 1559) = experiment: LTEA_HepaRG_CYP2C9: Life Technologies and Expression Analysis (LTEA) Assay for CYP2C9 using HepaRG (AID 2283484)
Summary of the method: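 HepaRG, 48 h dosing, 8-pt half-log series, top 100 uM, 0.5% DMSO vehicle. Read-out: CYP2C9 transcript by TaqMan qRT-PCR, housekeeping-normalized (ACTB/GAPDH/POLR2A). Gain or loss fitted vs DMSO baseline.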

CYP4A11 (gene 1579) = experiment: LTEA_HepaRG_CYP4A11: Life Technologies and Expression Analysis (LTEA) Assay for CYP4A11 using HepaRG (AID 2283486)
Summary of the method: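 HepaRG, 48 h chem exposure, 8 conc (100 uM top, half-log), 0.5% DMSO vehicle; qRT-PCR readout, housekeeping-gene normalized; bidirectional curve fit vs DMSO baseline.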

[9] = read-out: Cytochrome P450 3A4 (Homo sapiens) (UniProt P08684); experiment: LTEA_HepaRG_CYP3A4: Life Technologies and Expression Analysis (LTEA) Assay for CYP3A4 using HepaRG (AID 2283487)
Summary of the method: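 CYP3A4 transcript measured by TaqMan qRT-PCR and normalized to three housekeeping genes after 48 h chemical exposure of human HepaRG cells. Top concentration 100 uM, half-log steps, 0.5% DMSO vehicle; gain or loss fitted against DMSO baseline.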

[10] = read-out: DNA damage-inducible transcript 3 (DDIT3), DDIT3 (gene 1649); experiment: LTEA_HepaRG_DDIT3: Life Technologies and Expression Analysis (LTEA) Assay for DNA damage-inducible transcript 3 (DDIT3) using HepaRG (AID 2283488)
Summary of the method: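 Eight-point concentration-response (100 uM highest, half-log dilutions) in HepaRG, 48 h, duplicate wells. Endpoint: qRT-PCR mRNA, normalized (ACTB, GAPDH, POLR2A), bidirectional fitting with DMSO as baseline.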

[11] = read-out: Pro-epidermal growth factor (Homo sapiens) (UniProt P01133); experiment: LTEA_HepaRG_EGF: Life Technologies and Expression Analysis (LTEA) Assay for Epidermal growth factor (EGF) using HepaRG (AID 2283489)
Summary of the method: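 HepaRG, 48 h dosing, 100 uM top, half-log x8, 0.5% DMSO. Readout: TaqMan qRT-PCR (Fluidigm array), housekeeping-normalized. Gain or loss of signal fit vs DMSO.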

[12] = read-out: Ezrin (EZR), EZR (gene 7430); experiment: LTEA_HepaRG_EZR: Life Technologies and Expression Analysis (LTEA) Assay for Ezrin (EZR) using HepaRG (AID 2283491)
Summary of the method: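 HepaRG, 48 h chemical exposure, 8-pt half-log series from 100 uM, 0.5% DMSO vehicle, duplicates. Read-out: EZR mRNA by TaqMan qRT-PCR (Fluidigm array), housekeeping-normalized; bidirectional curve fit vs DMSO baseline.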

CYP3A5 (gene 1577) = experiment: LTEA_HepaRG_CYP3A5: Life Technologies and Expression Analysis (LTEA) Assay for CYP3A5 using HepaRG (AID 2283493)
Summary of the method: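 Readout was CYP3A5 mRNA by qRT-PCR. HepaRG cultures were exposed for 48 h in serum-free induction medium to chemicals at up to 100 uM, and responses were fitted in both directions relative to DMSO vehicle.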

CYP2E1 (gene 1571) = experiment: LTEA_HepaRG_CYP2E1: Life Technologies and Expression Analysis (LTEA) Assay for CYP2E1 using HepaRG (AID 2283485)
Summary of the method: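 Assay uses 48 h exposure of HepaRG hepatic cells, eight concentrations to 100 uM. Expression of CYP2E1 is quantified by TaqMan qRT-PCR with ACTB, GAPDH and POLR2A normalization; curves fitted in both directions relative to vehicle.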

[13] = read-out: Early growth response protein 1 (EGR1) transcription factor, EGR1 (gene 1958); experiment: LTEA_HepaRG_EGR1: Life Technologies and Expression Analysis (LTEA) Assay for Early growth response protein 1 (EGR1) transcription factor using HepaRG (AID 2283490)
Summary of the method: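 HepaRG, 48 h exposure, 8-pt half-log series from 100 uM, 0.5% DMSO vehicle; EGR1 transcript by TaqMan qRT-PCR (Fluidigm array), housekeeping-normalized; bidirectional fit relative to DMSO baseline.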

[14] = read-out: Cytochrome P450 3A7 (Homo sapiens) (UniProt P24462); experiment: LTEA_HepaRG_CYP3A7: Life Technologies and Expression Analysis (LTEA) Assay for CYP3A7 using HepaRG (AID 2283492)
Summary of the method: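 Human HepaRG liver cells, 48 h post-plating, switched to serum-free induction medium and exposed in duplicate for 48 h. Dosing: 100 uM top, half-log dilutions, 8 points, 0.5% DMSO vehicle. Read-out: CYP3A7 mRNA, gain or loss fitted against DMSO baseline.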

Measured: AC50

Cytochrome P450 3A4 (Homo sapiens), sequence (P08684 whole entry, looked up): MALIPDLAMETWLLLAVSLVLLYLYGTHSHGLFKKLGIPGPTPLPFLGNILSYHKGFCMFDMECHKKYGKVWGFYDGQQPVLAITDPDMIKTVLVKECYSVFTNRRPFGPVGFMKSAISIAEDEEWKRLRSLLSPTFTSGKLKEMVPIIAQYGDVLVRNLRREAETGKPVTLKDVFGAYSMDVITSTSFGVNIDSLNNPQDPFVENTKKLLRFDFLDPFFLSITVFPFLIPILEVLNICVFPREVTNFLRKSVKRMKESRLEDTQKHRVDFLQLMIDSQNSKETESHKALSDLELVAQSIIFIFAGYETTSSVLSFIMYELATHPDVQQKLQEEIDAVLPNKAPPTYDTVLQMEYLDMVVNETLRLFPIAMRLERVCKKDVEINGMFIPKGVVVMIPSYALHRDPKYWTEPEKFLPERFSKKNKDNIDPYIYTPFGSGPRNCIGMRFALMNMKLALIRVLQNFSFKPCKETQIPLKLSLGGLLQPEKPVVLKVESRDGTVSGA
Apoptosis regulator Bcl-2 (Homo sapiens), sequence (P10415 whole entry, looked up): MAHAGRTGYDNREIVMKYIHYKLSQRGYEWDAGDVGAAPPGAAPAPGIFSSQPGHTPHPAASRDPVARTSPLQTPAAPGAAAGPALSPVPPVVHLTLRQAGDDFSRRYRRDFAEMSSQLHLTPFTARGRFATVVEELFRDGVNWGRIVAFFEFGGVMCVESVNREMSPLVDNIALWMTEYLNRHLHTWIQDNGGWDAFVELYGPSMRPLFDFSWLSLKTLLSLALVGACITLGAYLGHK
Cytochrome P450 3A7 (Homo sapiens), sequence (P24462 whole entry, looked up): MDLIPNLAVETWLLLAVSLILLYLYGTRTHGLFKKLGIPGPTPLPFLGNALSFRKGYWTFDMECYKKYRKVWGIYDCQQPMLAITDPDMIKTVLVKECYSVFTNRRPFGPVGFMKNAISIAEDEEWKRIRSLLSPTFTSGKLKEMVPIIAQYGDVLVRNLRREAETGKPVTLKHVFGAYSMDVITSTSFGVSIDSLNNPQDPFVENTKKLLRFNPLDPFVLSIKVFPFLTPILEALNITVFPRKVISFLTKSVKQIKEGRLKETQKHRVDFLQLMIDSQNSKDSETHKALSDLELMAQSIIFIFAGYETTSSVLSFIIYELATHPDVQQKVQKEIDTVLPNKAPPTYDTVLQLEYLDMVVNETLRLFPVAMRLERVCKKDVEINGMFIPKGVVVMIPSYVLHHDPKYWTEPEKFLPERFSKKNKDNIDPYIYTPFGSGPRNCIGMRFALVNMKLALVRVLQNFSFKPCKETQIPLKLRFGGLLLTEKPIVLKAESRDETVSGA
Cytochrome P450 2C19 (Homo sapiens), sequence (P33261 whole entry, looked up): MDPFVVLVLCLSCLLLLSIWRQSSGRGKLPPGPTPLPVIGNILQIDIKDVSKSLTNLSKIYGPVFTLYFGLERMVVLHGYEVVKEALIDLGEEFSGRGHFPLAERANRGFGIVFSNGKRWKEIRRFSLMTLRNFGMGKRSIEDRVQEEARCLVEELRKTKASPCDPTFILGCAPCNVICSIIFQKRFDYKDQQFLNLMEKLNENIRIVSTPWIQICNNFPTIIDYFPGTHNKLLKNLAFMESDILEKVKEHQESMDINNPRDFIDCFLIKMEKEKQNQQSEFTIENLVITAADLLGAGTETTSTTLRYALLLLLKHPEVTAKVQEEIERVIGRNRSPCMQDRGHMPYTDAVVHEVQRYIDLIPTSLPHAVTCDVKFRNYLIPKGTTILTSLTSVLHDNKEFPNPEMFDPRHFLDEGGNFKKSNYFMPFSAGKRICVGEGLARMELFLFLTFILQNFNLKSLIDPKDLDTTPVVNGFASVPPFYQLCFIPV
Caspase-3 (Homo sapiens), sequence (P42574 whole entry, looked up): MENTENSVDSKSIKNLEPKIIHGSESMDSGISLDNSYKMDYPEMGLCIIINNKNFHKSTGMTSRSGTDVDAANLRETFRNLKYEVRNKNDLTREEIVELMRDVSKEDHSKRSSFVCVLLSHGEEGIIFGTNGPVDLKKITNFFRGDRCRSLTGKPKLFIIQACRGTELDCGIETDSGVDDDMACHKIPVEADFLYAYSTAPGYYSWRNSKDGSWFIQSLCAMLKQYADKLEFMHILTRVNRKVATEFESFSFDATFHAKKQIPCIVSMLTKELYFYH

C1=Cc2cccc3cccc1c23
active: [5] 24.9 µM | [7] 37.8 µM
not listed: CYP2E1 (gene 1571) | [13] | [14]
inactive: all other assays above

O=C1CCCO1
active: Caspase-3 (Homo sapiens) 50 µM | [6] 78.5 µM | CYP4A11 (gene 1579) 0.0449 µM | CYP3A5 (gene 1577) 9.92 µM
not listed: [5] | [14]
inactive: all other assays above

Nc1ccc(Cl)cc1N
inactive: [3] | Caspase-3 (Homo sapiens) | [4] | [6] | [11] | [12]
active: [1] 16.2 µM | [2] 28.8 µM | [7] 21.6 µM | [8] 28.6 µM | CYP2C8 (gene 1558) 25.1 µM | CYP2C9 (gene 1559) 24.6 µM | CYP2E1 (gene 1571) 19.5 µM | CYP4A11 (gene 1579) 23.2 µM | [9] 19.7 µM | [10] 50 µM | [13] 12.9 µM | CYP3A5 (gene 1577) 17.3 µM

CCC12COCN1COC2
not listed: [5]
inactive: all other assays above

O=C(O)C1C2CCC(O2)C1C(=O)O (stereo not drawn)
active: [1] 67.8 µM | [5] 50 µM | [7] 77.7 µM | [8] 82 µM | CYP2C8 (gene 1558) 58.9 µM | CYP2C9 (gene 1559) 86.7 µM | CYP2E1 (gene 1571) 45.4 µM | CYP4A11 (gene 1579) 50 µM | [9] 79.7 µM | [10] 50 µM | [11] 13.9 µM | [12] 9.92 µM | [14] 61.1 µM
inactive: [2] | [3] | Caspase-3 (Homo sapiens) | [4] | [13] | CYP3A5 (gene 1577)

COc1cc(C=O)cc2c1[C@H](COC(N)=O)[C@]1(OC(C)=O)ON2C[C@H]2[C@@H]1N2C(C)=O
active: [1] 0.316 µM | [6] 3.89 µM | [7] 73.4 µM | [8] 0.804 µM | CYP2C8 (gene 1558) 0.5 µM | CYP2C9 (gene 1559) 24.2 µM | CYP4A11 (gene 1579) 0.5 µM | [10] 15.8 µM
not listed: [13] | [14]
inactive: all other assays above

Nc1ccc(Oc2ccc(N)cc2)cc1
active: [7] 67 µM
not listed: [5]
inactive: all other assays above
